Only some compounds are listed: those with a hit (about 2.2% of all), similar ones and a draw of the others.
PLC-gamma1 inh: PLC-gamma1 enzyme inhibitors, primary screen, biochemical, fluorescence, purified enzyme; 1-phosphatidylinositol 4,5-bisphosphate phosphodiesterase gamma-1 (Homo sapiens), P19174; fluorogenic substrate; inhibition, % at 12.2 µM; 370,000 tested, 0.84% active; in the data active = inhibition above about 9.5%
PLCb3 inh: human PLC-beta3 inhibitors, primary screen, biochemical, fluorescence; 370,000 tested, 0.18% active; inhibition, % at 12.2 µM; Purified PLC-beta3, fluorogenic substrate; AID 720704, 2013; in the data active = inhibition above about 11%;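 also: 0% = median of compound wells on plate and 100% = full blocker control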
FAS-TE inh: FAS thioesterase domain inhibitors, primary screen, biochemical, fluorescence intensity, uHTS. Fatty acid synthase (Homo sapiens), P49327. recombinant FAS-TE, OMFH fluorogenic substrate, fluorescence endpoint. inhibition, % at 15 µM. 360,000 tested, 0.67% active. AID 602261, 2012;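 active = compounds whose normalised, plate-corrected inhibition of enzyme fluorescence in the single-dose primary screen is 50% or more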;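 also: 0% = DMSO with enzyme and 100% = substrate without enzyme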
H9c2 protect: cardioprotection against H2O2-induced cell death, primary screen, uHTS, H9c2 cells, ATPLite luminescence; H9c2 cardiomyocytes, H2O2 injury protection, 2 h; protection from H2O2 cell death, % at 20 µM; 360,000 tested, 0.63% active;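 active = compounds giving at least 50% protection of heart cells from peroxide-induced death in the single-dose screen, raw or plate-pattern-corrected value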;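 also: 0% = DMSO wells with peroxide and 100% = DMSO wells without peroxide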
FAS-TE inh conf: FAS thioesterase domain inhibitors, confirmation, biochemical, fluorescence intensity, single concentration. shares compounds with FAS-TE inh. recombinant FAS-TE, OMFH fluorogenic substrate. inhibition, % at 15 µM. 2,300 tested, 45% active;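 active = compounds inhibiting the enzyme by at least 50% at 15 µM in any one of the replicates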;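 also: 0% = enzyme with DMSO only and 100% = wells lacking enzyme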
* hit, by the source's call.

For CC(=O)N1CCc2cc(Br)c(S(=O)(=O)CCC(=O)N3CCN(c4ccccn4)CC3)cc21 the results were PLC-gamma1 inh 1 and PLCb3 inh 2.
`CS(=O)(=O)c1cc([N+](=O)[O-])c(Sc2nc3ccccc3[nH]2)c([N+](=O)[O-])c1` gave PLC-gamma1 inh 4, PLCb3 inh 5, FAS-TE inh 51*, H9c2 protect -19 and FAS-TE inh conf 32.
Screening Cc1cc(C)c2c(N)c(C(=O)N/N=C/c3ccccc3)sc2n1 returned PLC-gamma1 inh -69, PLCb3 inh -112, FAS-TE inh -5 and H9c2 protect 27.
`N#CC1(NC(=O)COC(=O)c2cc([N+](=O)[O-])ccc2N2CCOCC2)CCCCC1` gave PLC-gamma1 inh -6, PLCb3 inh 0, FAS-TE inh 68*, H9c2 protect 0 and FAS-TE inh conf 80*.
For Cc1ccc(OCC(=O)N2CCOCC2)cc1C the results were PLC-gamma1 inh 2, PLCb3 inh 0, FAS-TE inh -5 and H9c2 protect -2.
`CCC[C@H]1[C@@H](NCc2ccccc2)CC[C@@]23CCCN2C(=O)CCC[C@@H]13` gave PLC-gamma1 inh 0 and PLCb3 inh 4.
COCc1[nH]nc2c1C(c1ccc(F)cc1)N(c1ccc(OC)cc1)C2=O (stereo unspecified) was read as PLC-gamma1 inh 5 and PLCb3 inh 1.
CN1C(=O)C(=O)N2C(=C[C@]3(c4c[nH]c5ccccc45)c4ccccc4N[C@H]23)C1=O was read as PLC-gamma1 inh -3 and PLCb3 inh -13.
`COc1ccc(NC(=O)CSCC(=O)Oc2c(OC)cccc2OC)cc1` gave PLC-gamma1 inh -3, PLCb3 inh -5, FAS-TE inh -4 and H9c2 protect -5.
For C/C=C/C=C/C(=O)OC(C)C(=O)Nc1cc([N+](=O)[O-])ccc1OC (stereo unspecified) the results were PLC-gamma1 inh 1, PLCb3 inh -5, FAS-TE inh 73*, H9c2 protect -8 and FAS-TE inh conf 60*.
For O=C(Nc1ccccc1)c1ccc(Nc2c([N+](=O)[O-])cc([N+](=O)[O-])c3ccccc23)cc1 the results were PLC-gamma1 inh 1, PLCb3 inh 0, FAS-TE inh 69*, H9c2 protect -14 and FAS-TE inh conf 38.
Screening CCOC(=O)c1ccc(-c2c(-c3ccc(OC)cc3)oc(=O)c3cc(OC)c(OC)cc23)cc1F returned PLC-gamma1 inh -3, PLCb3 inh -19, FAS-TE inh 58*, H9c2 protect 6 and FAS-TE inh conf 6.
Screening Cc1cccc(NC(=O)c2nc[nH]c2C(=O)NCCN(CCNC(=O)c2[nH]cnc2C(=O)Nc2cccc(C)c2)CCNC(=O)c2[nH]cnc2C(=O)Nc2cccc(C)c2)c1 returned PLC-gamma1 inh 0, PLCb3 inh 0, FAS-TE inh 84*, H9c2 protect 8 and FAS-TE inh conf 1.
COc1ccc(/C=N/NC(=O)c2cccnc2)cc1O was read as PLC-gamma1 inh -4, PLCb3 inh -9, FAS-TE inh -2 and H9c2 protect -3.
`CCOc1ccc(-n2c(SCC(=O)Nc3ccc4c(c3)OCCO4)nc3c(c2=O)SCC3)cc1` gave PLC-gamma1 inh -1, PLCb3 inh -1, FAS-TE inh 62*, H9c2 protect 14 and FAS-TE inh conf 25.
For CN(C)CCNc1nc2sc3c(c2c(=O)n1CCc1ccccc1)CCCCC3 the results were PLC-gamma1 inh 3, PLCb3 inh -5, FAS-TE inh 60*, H9c2 protect -18 and FAS-TE inh conf 56*.
`O=C(C[C@H]1C[C@H](C(=O)N2CCOCC2)[C@@]2(CCC3CCCC3)c3[nH]c4cc(-c5ccco5)ccc4c3CCN2C1=O)NCC12CC3CC(CC(C3)C1)C2` gave PLC-gamma1 inh -83, PLCb3 inh -106, FAS-TE inh 30 and H9c2 protect -11.
For O=C(Nc1ccc(OC(F)(F)F)cc1)c1cccc(-n2cnnn2)c1 the results were PLC-gamma1 inh -3, PLCb3 inh -6, FAS-TE inh 56*, H9c2 protect -11 and FAS-TE inh conf 44.
`O=C(Nc1ccc(Cl)cc1)c1nc[nH]c1C(=O)NCCN(CCNC(=O)c1[nH]cnc1C(=O)Nc1ccc(Cl)cc1)CCNC(=O)c1[nH]cnc1C(=O)Nc1ccc(Cl)cc1` gave FAS-TE inh 58*, H9c2 protect 3 and FAS-TE inh conf 9.
Screening Cc1ccc(C)c(NC(=O)C2CCCN2S(=O)(=O)c2cccnc2)c1 (stereo unspecified) returned PLC-gamma1 inh 3 and PLCb3 inh 0.
Screening CC(C)CNc1nnnc2c1sc1nc(N3CCOCC3)c3c(c12)CC(C)(C)SC3 returned PLC-gamma1 inh -8, PLCb3 inh -11, FAS-TE inh 27 and H9c2 protect 25.
`O=C(/C=C/c1cccc([N+](=O)[O-])c1)N1CCN(c2ccccn2)CC1` gave PLC-gamma1 inh 0, PLCb3 inh -4, FAS-TE inh 51*, H9c2 protect -2 and FAS-TE inh conf 42.
Screening Nc1ccc(C#Cc2ccc3c(=O)c4ccccc4oc3c2)cc1 returned PLC-gamma1 inh -372, PLCb3 inh inactive, FAS-TE inh 0 and H9c2 protect -7.
COC(=O)[C@]12C[C@H](CC(=O)N3CCN(C(=O)C4CC4)CC3)C(=O)N(Cc3ccc(Cl)cc3Cl)C1=C[C@H](C(C)(C)C)O[C@@H]2C was read as PLC-gamma1 inh 4 and PLCb3 inh 2.
`Cc1cccc(N2CCN(C(=O)CNC(=O)c3cccc([N+](=O)[O-])c3)CC2)c1C` gave PLC-gamma1 inh 1, PLCb3 inh -5, FAS-TE inh 85*, H9c2 protect -4 and FAS-TE inh conf 67*.
CC(C)CCNC(=O)C1CC(c2cccc([N+](=O)[O-])c2)=NO1 (stereo unspecified) was read as PLC-gamma1 inh -2, PLCb3 inh 2, FAS-TE inh 53*, H9c2 protect 0 and FAS-TE inh conf 59*.
CC(C)(C)c1ccc(C(=O)N/C(=C\c2cccc([N+](=O)[O-])c2)C(=O)Nc2cccc(C(=O)O)c2)cc1 was read as PLC-gamma1 inh -2, PLCb3 inh -6, FAS-TE inh 83*, H9c2 protect -9 and FAS-TE inh conf 88*.

Bioassay records from PubChem BioAssay.
